Assays:
Conditions in all cases: concentration: 1 μM, replicates: in singlicate; n = 1
[1] = tested on: EPHA2
[2] = tested on: EPHA3
[3] = tested on: EPHA4
[4] = tested on: EPHA5
[5] = tested on: EPHA6
[6] = tested on: EPHA7
[7] = tested on: EPHA8
[8] = tested on: EPHB1
[9] = tested on: EPHB2
[10] = tested on: EPHB3
[11] = tested on: EPHB4
[12] = tested on: EPHB6
[13] = tested on: ERBB2
[14] = tested on: ERBB3
[15] = tested on: ERBB4
[16] = tested on: T1, ERK1
T1 construct: gene MAPK3

[17] = tested on: T2, ERK2
T2 construct: gene MAPK1

[18] = tested on: T3, ERK3
T3 construct: gene MAPK6

[19] = tested on: T4, ERK4
T4 construct: gene MAPK4

[20] = tested on: T5, ERK5
T5 construct: gene MAPK7
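Note: KINOMEscan kinase panel screen.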

SMILES | %Inh [1] | %Inh [2] | %Inh [3] | %Inh [4] | %Inh [5] | %Inh [6] | %Inh [7] | %Inh [8] | %Inh [9] | %Inh [10] | %Inh [11] | %Inh [12] | %Inh [13] | %Inh [14] | %Inh [15] | %Inh [16] | %Inh [17] | %Inh [18] | %Inh [19] | %Inh [20]
Fc1ccc(-c2nn3cccc(F)c3c2-c2ccncc2)cc1 [GW475620] | 12% | 2% | 15% | 13% | 38% | 0% | 4% | 8% | 0% | 31% | 10% | 0% | 39% | 0% | 30% | 21% | 10% | 0% | 4% | 0%
CCc1ccc(-c2ccc3c(c2)-c2n[nH]cc2S(=O)(=O)N3C)cc1 | 2% | 0% | 0% | 5% | 0% | 0% | 0% | 0% | 10% | 0% | 8% | 0% | 40% | 15% | 0% | 0% | 7% | 0% | 0% | 5%
Cc1ccc(NC(=O)c2ccc(Cl)cc2)cc1-c1ccc(C(=O)Nc2ccncc2)cc1 [GSK1398467] | 9% | 81% | 11% | 0% | 0% | 4% | 18% | 19% | 7% | 8% | 30% | 0% | 30% | 0% | 12% | 0% | 0% | 0% | 19% | 0%
COc1nccc(-c2c(-c3ccc(F)cc3)ncn2CCCN2CCOCC2)n1 [SB-282852] | 0% | 10% | 0% | 0% | 0% | 0% | 0% | 0% | 0% | 0% | 0% | 17% | 40% | 46% | 4% | 0% | 0% | 0% | 0% | 0%
Cc1cnc(N)c(/C=C/c2cncc(C(=O)NCCc3ccc(Cl)cc3Cl)c2)c1.Cl [GSK190937] | 8% | 16% | 6% | 0% | 0% | 6% | 10% | 5% | 0% | 6% | 9% | 0% | 7% | 0% | 0% | 7% | 0% | 0% | 6% | 0%

Source: paper PMC5540273 (PLoS ONE, 2017)
